Calls of active or inactive are those of the source. The call rests on the fitted dose curve; in most records, active means well fitted curve in the direction sought with a large enough effect in the repeat runs; inconclusive means weak or mixed curves; inactive means flat fitted curve, though single readings scatter.

The values below come from PubChem BioAssay (Tox21).
On the % scale 0 is the no-effect control and ±100 the full control effect.

The nature of the assay: qHTS assay to test for compound auto fluorescence at 535 nm (green) in HepG2 cell free culture (AID 720686). As to conditions: Cell-free medium, green autofluorescence 485/535 nm; series mostly up to 91.3 µM. The source says:
U.S. Tox21 Program National Center for Advancing Translational Sciences [NCATS] NIH Chemical Genomics Center [NCGC] U.S. Environmental Protection Agency [EPA] National Institutes of Environmental Health Sciences [NIEHS] National Toxicology Program [NTP] U.S. Food and Drug Administration [FDA] Tox21 Assay Overview: Compound auto fluorescence often interferes with screening of the compound library against various biological targets and signaling pathways. Some of these compounds may have fluorophoric properties. Such properties may interfere with the assay outputs resulting in false positives and/or negatives. To decrease such complications and ensure the compound activities are relevant in terms of biological response, the Tox21 10K compound library was screened for auto fluorescence. From the fluorophores used as reporter signals in our screening assays, the auto fluorescence equivalencies of compounds against three fluorophores have been evaluated: Triamterene, Fluorescein and Rose Bengal sodium for blue, green and red fluorescence, respectively. The fluorescence intensities were measured using Excitation/Emission wavelengths at 405/460nm, 485/535nm and 540/590nm for blue, green and red labels, respectively. This assay includes the green fluorescence data.
Tox21 Assay Protocol Summary: 5 uL of culture medium (MEM containing 10% FBS) per well was dispensed into black wall/clear bottom 1536-well plates using a Multidrop Combi Dispenser (ThermoFisher Scientific, Waltham, MA). After 23 nL compound or DMSO vehicle was transferred into assay plate by a pintool work station (Kalypsys, San Diego, CA), fluorescence intensities in the assay plates were measured by an Envision (PerkinElmer, Shelton, CT) plate reader using three labels for measuring blue, green and red fluorescence at […] 460, 535 and 590nm respectively.
Take `O=C(O)C(=O)Cc1ccccc1`: the molecule was classed as inactive.

In the case of `CC(=O)Nc1ccc(S(=O)(=O)Cl)cc1`, the molecule was classed as inactive. Consider `CCOC(=O)/C=C/c1ccccc1`, for which the molecule was classed as inactive. Consider `CCCCCCCCCCCCCC`, for which the call was inactive. On to `C=C(C)C(=O)OCC(C)(C)COC(=O)C(=C)C`, for which the molecule was called inactive. With `CCc1ccc(C=O)cc1`, the molecule was called inactive.

Turning to `CC(=O)OC(C)OC(=O)C(C)c1ccc(-c2ccccc2)c(F)c1` (stereo not given), the molecule was classed as inactive. Take `CCOC(=O)c1ccc(OC(=O)CCCCCN=C(N)N)cc1`: the fluorescence, % of fluorescein control was -0.0655% [at 18.6 µM] (inactive).

As for `O=C1c2ccccc2C(=O)C1c1ccccc1`, the fluorescence, % of fluorescein control is -0.0587% [at 18.6 µM] (inactive).

In the case of `CC(=O)NCc1c(I)c(NC(C)=O)c(I)c(C(=O)O)c1I`, the molecule was classed as inactive. As for `CC(C)NCC(O)COc1cccc2[nH]ccc12` (stereo not given), the result was inactive.

Take `CCCCCCCCC(=O)Cl`: the outcome was inactive. With `O=S(=O)(O)c1ccc2cc(O)c(S(=O)(=O)O)cc2c1`, the molecule was classed as inactive. Still for that read-out and setting: the value for `COC(=O)CCc1ccc(OCC(O)CNC(C)C)cc1` (stereo not given) was “inactive”.

`CCCOC(=O)C(C)O` (stereo not given): the molecule was classed as inactive. Still for that read-out and setting: the value for `C[C@@H]1O[C@@H](O[C@@H]2[C@@H](O)[C@H](OCCc3ccc(O)c(O)c3)O[C@H](CO[C@@H]3O[C@H](CO)[C@@H](O)[C@H](O)[C@H]3O)[C@H]2OC(=O)/C=C/c2ccc(O)c(O)c2)[C@H](O)[C@H](O)[C@H]1O` was “inactive”.

Take `CCCCCCCCC1CCC(=O)O1` (stereo not given): the call was inactive.

For `COCCOC(=O)C1=C(C)NC(C)=C(C(=O)OC(C)C)C1c1cccc([N+](=O)[O-])c1` (stereo not given), the molecule was classed as inactive.

On to `CC(=O)CCCCn1c(=O)c2c(ncn2C)n(C)c1=O`, for which the fluorescence, % of fluorescein control was -0.0364% [at 18.6 µM] (inactive). Take `N[C@@H](CCC(=O)N[C@@H](CS)C(=O)NCC(=O)O)C(=O)O`: the molecule was called inactive.

As to `ClCCCl`, the outcome was inactive. On to `COc1ccc2c(c1)C(=O)N(CCc1ccc(S(=O)(=O)NC(=O)NC3CCCCC3)cc1)C(=O)C2(C)C`, for which the fluorescence, % of fluorescein control is -0.167% [at 18.6 µM] (inactive). With `O=C(O)Cc1ccc(Cl)cc1Cl`, the outcome was inactive. `CC(C)C(=O)OCCc1ccccc1`: the outcome was inactive. With `O=S(=O)(O)c1cc(O)c2ccc(Nc3ccccc3)cc2c1`, the molecule was called inactive. Take `CC(N)C(=O)OC(C)(C)Cc1ccc(Cl)cc1` (stereo not given): the molecule was classed as inactive.

Consider `CCCCOC(=O)c1ccccc1`, for which the call was inactive.

On to `Cc1cccc2nccnc12`, for which the molecule was classed as inactive. `BrCCCCCBr`: the call was inactive. In the case of `C=C(C)C(=O)OCc1ccccc1`, the outcome was inactive. Take `OCCC(F)(F)C(F)(F)C(F)(F)C(F)(F)C(F)(F)C(F)(F)C(F)(F)C(F)(F)F`: the call was inactive. In the case of `CO[C@@H]1[C@@H](OC(N)=O)[C@@H](O)[C@H](Oc2ccc3c(O)c(NC(=O)c4ccc(O)c(CC=C(C)C)c4)c(=O)oc3c2C)OC1(C)C`, the fluorescence, % of fluorescein control is -0.0494% [at 18.6 µM] (inactive). Regarding `Cc1nc2n(c(=O)c1CCN1CCC(c3noc4cc(F)ccc34)CC1)CCC[C@H]2O`, the result was inactive.

On to `CCCN1C[C@H](CSC)C[C@@H]2c3cccc4[nH]cc(c34)C[C@H]21`, for which the outcome was inactive. Take `CCOc1cc([N+](=O)[O-])c(OCC)cc1N1CCOCC1`: the molecule was called inactive. Same read-out and setting: the same measure for `CC(C)N(c1ccccc1)C(C)C`: “inactive”; for `CC(=O)c1sc(C)nc1C`: “inactive”. Same read-out and setting: the same measure for `Oc1cn2c(n1)Nc1ccc(Cl)c(Cl)c1C2`: “inactive”. Regarding `CC1(CO)CN(c2ccccc2)NC1=O` (stereo not given), the call was inactive.

Take `Cc1ccccc1OCC(O)CO` (stereo not given): the outcome was inactive.
